BAZ2B block: BAZ2B (human) inhibition. AlphaScreen BAZ2B-H3K14Ac peptide displacement. Potency, µM (highest dose often 114 µM), hits mostly inhibitors. 360,000 tested, 4.4% active. AID 504333; also: nearly all actives have a fitted effect of over 60% in size
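AlphaScreen displacement of biotin-H3(5-23)K14Ac peptide (50 nM final) from BAZ2B (50 nM final) in PBS pH 7.4, 0.01% Tween-20; complex preformed 30 min RT, then compounds (top 110 uM) 30 min RT, beads 20 min dark.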
HP1b chromo inh: blocks HP1-beta chromodomain binding to methylated histone tails; P83916; 390,000 tested, 0.56% active; Potency, µM (doses to about 114 µM), usual class: inhibitors; AlphaScreen HP1-beta / biotin-H3K9me3 peptide binding; also: nearly all actives have a fitted effect of over 70% in size
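Compound inhibition of the preformed complex between 50 nM HP1-beta and 50 nM biotinylated H3K9me3 peptide was read by AlphaScreen. Buffer was PBS pH 7.4 with 0.01% Tween-20. Incubations ran 30 min at room temperature, with 10 ug/mL donor/acceptor beads.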
Six1-Eya2 inh: blocks human Six1 binding to Eya2; activity change, % (concentration not given with the values); 360,000 tested, 0.56% active; AID 651725; AlphaScreen GST-Six1/His-Eya2 binding, biochemical; active compounds read low; Q15475+O00167; in the data active = activity change below about -65%; inconclusive = mostly about -30% to -63%
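AlphaScreen with GST-Six1 and His-Eya2 (5X mix: 250 nM and 500 nM), glutathione donor and nickel acceptor beads; buffer 50 mM Tris pH 8.0, 300 mM NaCl, 1 mM TCEP; 1 h at 37 C in the dark.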
JMJD2A Tudor: inhibitors of human JMJD2A Tudor domain; AID 504339; AlphaScreen JMJD2A-Tudor / H3K4me3 peptide binding; Potency, µM (top dose mostly 114 µM), actives largely listed as inhibitors; 390,000 tested, 4.4% active; O75164; also: nearly all actives have a fitted effect of over 50% in size
Target sequence (O75164 whole entry, looked up, the tested form may be a part): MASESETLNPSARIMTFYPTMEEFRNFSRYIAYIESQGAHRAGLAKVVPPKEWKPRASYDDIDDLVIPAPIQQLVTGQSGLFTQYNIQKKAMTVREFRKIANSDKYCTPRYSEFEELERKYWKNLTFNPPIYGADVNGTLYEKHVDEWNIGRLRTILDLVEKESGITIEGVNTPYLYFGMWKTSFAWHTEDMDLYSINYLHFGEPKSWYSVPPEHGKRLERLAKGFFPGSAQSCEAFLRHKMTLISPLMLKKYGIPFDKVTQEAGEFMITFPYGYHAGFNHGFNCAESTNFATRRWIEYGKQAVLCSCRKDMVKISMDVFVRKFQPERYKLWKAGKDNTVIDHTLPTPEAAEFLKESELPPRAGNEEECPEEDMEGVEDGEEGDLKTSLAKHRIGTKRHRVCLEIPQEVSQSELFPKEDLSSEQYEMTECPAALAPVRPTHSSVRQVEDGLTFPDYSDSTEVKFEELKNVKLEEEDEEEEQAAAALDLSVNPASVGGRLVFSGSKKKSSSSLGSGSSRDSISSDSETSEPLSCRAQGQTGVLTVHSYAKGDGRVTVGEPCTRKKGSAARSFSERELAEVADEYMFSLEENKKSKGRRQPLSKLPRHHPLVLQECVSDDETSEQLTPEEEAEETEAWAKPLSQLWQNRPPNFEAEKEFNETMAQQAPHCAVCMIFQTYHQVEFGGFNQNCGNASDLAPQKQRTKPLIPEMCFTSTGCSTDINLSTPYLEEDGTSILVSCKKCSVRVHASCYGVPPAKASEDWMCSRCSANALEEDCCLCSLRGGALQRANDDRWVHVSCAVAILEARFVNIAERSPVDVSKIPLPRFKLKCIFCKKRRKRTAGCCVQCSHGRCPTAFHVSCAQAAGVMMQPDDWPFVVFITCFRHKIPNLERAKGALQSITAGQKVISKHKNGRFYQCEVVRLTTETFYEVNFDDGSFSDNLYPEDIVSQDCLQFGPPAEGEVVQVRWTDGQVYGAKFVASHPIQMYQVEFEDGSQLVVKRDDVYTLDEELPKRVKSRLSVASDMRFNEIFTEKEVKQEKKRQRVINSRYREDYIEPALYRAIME
G9a block: inhibitors of human histone lysine methyltransferase G9a | Q96KQ7 | G9a H3K9 monomethylation, AlphaScreen, 2 h | Potency, µM (top dose mostly 102 µM), most hits filed as inhibitors | 350,000 tested, 8.8% active | AID 504332; also: nearly all actives have a fitted effect of over 75% in size
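Methyltransferase reactions run at room temperature for 2 h (20 nM enzyme, 500 nM biotin-H3K9 peptide, 20 uM SAM) after a 15 min compound preincubation; product detected by AlphaScreen beads and anti-H3K9me1 antibody.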
CtBP-E1A inh: inhibitors of CtBP/E1A interaction. AlphaScreen GST-E1A/His-CtBP binding, 1536-well; active compounds read low. activity change, % (no concentration beside the values). 340,000 tested, 0.49% active. AID 651724; in the data active = activity change below about -65%; inconclusive = mostly about -30% to -63%
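GST-E1A and His-tagged CtBP (125 nM each as 5X stock) were preincubated with pin-transferred compound for 2 h at 37 °C in the dark, then glutathione donor and nickel acceptor beads were added for 1 h before AlphaScreen reading.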
A number is an active result; - = inactive; ? = inconclusive; . = no result shown; ! = not active in a repeat; [ ] = remark or other dose. A selection: hits, their analogues and other compounds. The true share with any hit is near 10%. Unless noted, calls follow the shape of the dose curve; as a rule, active = well fitted inhibition curve with a large enough effect; inconclusive = small, poorly fitted or top-dose-only effect; inactive = no such curve, though single readings can be large or run the other way.

SMILES | BAZ2B block | HP1b chromo inh | Six1-Eya2 inh | JMJD2A Tudor | G9a block | CtBP-E1A inh
Cc1ccc(NCC(=O)N=Nc2c(O)n(C)c3ccccc23)cc1 | 17.8µM | - | - | - | . | -
COc1ccc(-c2c(-c3cc(OC)cc(OC)c3)n(C)c3ccc(Br)cc23)cc1 | - | - | - | - | -[2.33 µM] | -
O=C(Nc1cc(-c2nc3ccccc3o2)ccc1Cl)c1ccc(N2CCCCC2)c([N+](=O)[O-])c1 | ? | - | . | - | - | .
S=c1nc(C2CCCCC2)n(-c2ccccc2)[nH]1 | - | - | - | 16µM | 3.5µM | -
COc1cc(CNCc2ccc(OC)cc2OC)cc(OC)c1 | ? | - | - | 28µM | -[0.501 µM] | .
CCNC(=O)C1CCN(c2nnc(C)c3c(C)n(-c4ccc(OC)cc4)nc23)CC1 | - | - | . | - | - | .
Cc1ccc(C)c(S(=O)(=O)N/N=C/c2ccc(C(=O)O)cc2)c1 | - | - | - | - | 35µM | -
O=C(CN1CCCN(S(=O)(=O)c2ccc(F)cc2)CC1)Nc1cccc(F)c1 | - | - | - | - | 32µM | -
Cc1ccccc1-c1nc2c(c(SCc3cccc(Cl)c3)n1)Cc1c(CO)cnc(C)c1O2 | - | - | . | - | - | .
COc1ccc(CNC(=O)c2ccc3nc(CCc4ccccc4)oc3c2)cc1OC | - | - | . | - | - | .
CCc1ccccc1NC(=O)c1ccc2c(O)c(S(=O)(=O)c3ccc(OC)cc3)c(=O)[nH]c2c1 | - | - | - | 20µM | - | -
CC(C)C[C@@H]1NC(=O)[C@H](CO)NC(=O)c2cc([N+](=O)[O-])cc(I)c2OCC[C@@H](C(N)=O)NC1=O | - | - | - | - | 40µM | -
CN1C(=O)/C(=C/c2cc(N=Nc3ccccc3)ccc2O)SC1=S | 2.24µM | ? | - | 5.01µM | 8.91µM | -
N#C/C(=C\c1ccccc1)C(=O)Nc1cccnc1 | - | - | - | - | - | .
Cc1nc2ccc(NC(=O)C3COc4ccccc4O3)cc2s1 (stereo not drawn) | - | - | - | - | - | -
Cc1c(Cl)cc(-n2cnnn2)cc1[N+](=O)[O-] | - | - | - | - | - | .
CC(NCc1ccc(N(C)C)cc1)C1CC2CCC1C2 (stereo not drawn) | ? | - | - | 89µM | 50µM | -
CCOC(=O)c1[nH]c(=O)[nH]c1COC(=O)c1cc2ccccc2o1 | - | ? | - | ? | 7.9µM | -
O=[N+]([O-])c1ccc(Cl)c(/C=N/n2c(-c3cccnc3)n[nH]c2=S)c1 | - | . | . | . | 5.62µM | .
COc1ccc(C(=O)N/N=C(\C)c2ccc3c(c2)C2C=CCC2C(c2ccccc2)N3)cc1 (stereo not drawn) | ? | - | - | ? | 7.9µM | -
COc1cccc2c1N(C)C(=O)CC21C=CC(=O)C=C1 | . | - | . | - | . | .
COCCOC(=O)c1c(C)nc(SCC(=O)Nc2ccc(OC)cc2)c(C#N)c1-c1ccco1 | - | - | - | -[11.4 µM] | 44.7µM | -
Cc1cccc(N=C2NN=C(c3c(C)[nH]c4ccccc34)CS2)c1 | ? | - | ? | 44.7µM | ? | -
N#CC1=C(N)SC(N)=C(C#N)C1c1ccoc1 | 25.1µM | . | . | . | 2µM | .
O=c1c2ccccc2nc(COc2ccccc2)n1/N=C/c1ccc(O)cc1O | ? | - | ? | - | - | -
SMILES | BAZ2B block | HP1b chromo inh | Six1-Eya2 inh | JMJD2A Tudor | G9a block | CtBP-E1A inh
COc1cccc(NC(=O)C2C3C=CC4(O3)C2C(=O)N(CCCN2CCCCC2)C4C(=O)NC2CCCCC2)c1 (stereo not drawn) | ? | - | - | - | -[12.7 µM] | -
COc1ccc(N2CCN(C(=O)c3ccc(S(=O)(=O)N4CCCC4)cc3)CC2)cc1 | - | - | - | - | 79.4µM | -
COc1ccc2c(Sc3ccc(C)cc3)c(C(=O)NCc3ccc(F)cc3)[nH]c2c1 | - | - | . | - | ? | .
O=C(CCn1c(=O)c2cccn2c2cccnc21)N1CCN(c2cccc(Cl)c2)CC1 | - | - | - | 15.8µM! | ? | -
O=C(Nc1cc(F)ccc1F)c1cccc(-n2cnnn2)c1 | - | - | - | - | ? | -
O=C(O)CCCNc1cc(N2CCN(C(=O)c3ccco3)CC2)c2noc3c2c1C(=O)c1ccccc1-3 | 17.8µM | 35.5µM | ? | 35.5µM | 10µM | ?
CCOC(=O)CN(C(=O)CSc1nnc(CNc2ccc(C)cc2C)o1)c1ccccc1 | 50µM | - | - | ? | - | -
O=c1c2ccccc2nc2sc3ccccc3n12 | - | - | - | -[11.4 µM] | - | -
CO/N=C/C1C(=O)NN=C1c1ccccc1 (stereo not drawn) | ? | - | - | 12.6µM | ? | -
CCc1ccc(CNC(=O)CN2C(=O)c3cccnc3Oc3ccc(C)cc32)cc1 | - | - | . | - | - | .
CCNc1nc(NCC)nc(N(C)N)n1 | 25.1µM | - | ? | 28.2µM | - | ?
COc1ccc(CNC(=O)C2CCN(S(=O)(=O)c3c(C)noc3/C=C/c3cccs3)CC2)cc1 | . | - | . | - | - | .
C=CCn1c(CNc2ccccc2)nnc1SCC(=O)N/N=C/c1ccc(O)cc1O | ? | ? | -88 | - | - | -81
O=S(=O)(c1ccc(Br)cc1)c1nc(-c2ccccc2)oc1NCCN1CCOCC1 | ? | - | - | ? | ? | -
CCCC12CN3CC(C)(CN(C1)C3c1cn(CC)c3ccccc13)C2=O (stereo not drawn) | - | - | . | ? | - | .
Cc1nc(SCC(=O)NC(=O)NCCC(C)C)c2c(-c3cccs3)csc2n1 | - | - | - | - | - | -
COc1ccc(/C=N/n2cnc3c([nH]c4ccc(F)cc43)c2=O)cc1CN1CCCC1 | - | ? | - | - | 40µM | -
COc1ccc(/C=C/C(=O)c2ccc(O)cc2)cc1 | ? | - | - | ? | - | -
COc1ccc(-c2c(C#N)c(SCC(=O)Nc3ccc(C)c(C)c3)nc(C)c2C(=O)Nc2ccccc2)cc1OC | - | - | . | - | - | .
Cc1cccc(N2C(=O)CC(N3CCN(c4ccc(Cl)cc4)CC3)C2=O)c1 (stereo not drawn) | - | - | - | - | - | -
Nc1ccn(C2OC(CO)C(O)C2F)c(=O)n1 (stereo not drawn) | . | . | - | . | . | -
Cc1ccc(S(=O)(=O)Cc2ccc(C(=O)N3CCCCCC3)o2)cc1 | - | - | - | - | - | -
Cc1cc(C)c(S(=O)(=O)NCC23C=CC(O2)C2C(=O)N(c4ccccc4)C(=O)C23)c(C)c1 (stereo not drawn) | ? | ? | - | 50µM | -[0.501 µM] | -
C(=N\Nc1ccc2nncn2n1)/c1ccccn1 | - | - | ? | ? | - | ?
COc1ccccc1N1CCN(/N=C/c2cccc(O)c2)CC1 | 71µM | - | - | - | - | -
O=C(Cc1ccc([N+](=O)[O-])cc1)Nc1ccc2c(c1)OCO2 | - | - | - | - | - | -
COc1ccc(N2CCN(C(=O)CCCCCn3c(=O)[nH]c4ccsc4c3=O)CC2)cc1 | - | - | - | - | 40µM | -
